Test [1] can be described thus: antimalarial activity against Dd2 strain (AID 2302;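 active = growth inhibition above 50% at the single 2 µM test dose, taken to imply half-maximal potency below 2 µM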;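 also: 0% = DMSO untreated growth and 100% = chloroquine plus artemisinin killed control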). Conditions: P. falciparum Dd2 in RBCs, LDH growth readout, 72 h; at 2 µM; hits give high values.
Test [2] is described as follows: human hepatoma cell viability loss – ATP luminescence, cytotoxicity control for P. falciparum antimalarial project, primary screen (AID 2303;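 active = inhibition above 50%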;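 also: 0% = DMSO wells and 100% = digitonin-killed cells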). The settings on record: HepG2 viability, 24-48 h, at 10 µM, hits give high values.
Test [3] addresses L-lactate dehydrogenase (Plasmodium falciparum (isolate CDC / Honduras)) (UniProt Q27743). Put plainly: PfLDH activity inhibition – cell lysate, 3D7 strain, counter-screen for P. falciparum growth inhibition project (AID 2304).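 Also: 0% = vehicle and 100% = reference inhibitor.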 Conditions: P. falciparum 3D7 crude extract, LDH APAD/NBT absorbance; at 2 µM; hits give high values. For orientation: The purpose of a counterscreen is to sort out artefacts and off-target activity.

Test [4] can be described thus: inhibition of 3D7 malaria parasite growth – strain 3D7 (AID 2306).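 Also: 0% = DMSO wells and 100% = chloroquine plus artemisinin control wells.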 Conditions: P. falciparum 3D7 erythrocytic growth, LDH absorbance, 72 h; at 2 µM; hits give high values.
Test [5] deals with Calcium-dependent protein kinase 1 (Plasmodium falciparum (isolate 3D7)) (UniProt P62344). Put plainly: PfCDPK1 kinase inhibitors, biochemical, TCAMS library (AID 1159585; cut-off not given, nearly all actives have IC50 up to about 0.98 µM;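 also: inhibitors leave more ATP so luminescence rises with inhibition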). The settings on record: recombinant PfCDPK1, Kinase-Glo ATP depletion luminescence.
Test [6] has as its target Plasmodium falciparum protein kinase 6 (PK6, PF3D7_1337100) (UniProt Q8IDW1). Put plainly: PfPK6 kinase inhibitors, biochemical, TCAMS library (AID 1159586). Conditions: recombinant PfPK6, Kinase-Glo ATP depletion luminescence.
Test [7] deals with Protein kinase 7 (PK7), Plasmodium falciparum 3D7 (PF3D7_0213400) (UniProt Q7YTF7). The test can be described thus: inhibition of Plasmodium PK7 catalytic activity – biochemical, TCAMS antimalarial set, Kinase-Glo luminescence (AID 1159587). The settings on record: recombinant PfPK7, Kinase-Glo ATP depletion luminescence. On the technique in general: In Kinase-Glo more light means more ATP remaining.

For test [8], the target named is Calcium-dependent protein kinase 4 (Plasmodium falciparum (isolate 3D7)) (UniProt Q8IBS5). Put plainly: PfCDPK4 kinase inhibitors, biochemical, TCAMS library (AID 1159588; cut-off not given, nearly all actives have IC50 up to about 0.91 µM). Conditions: recombinant PfCDPK4, Kinase-Glo ATP depletion luminescence.

Values without a mark were called inactive. For some assays here: Results with a measured potency or affinity are listed apart. Active and inactive are the calls of the source. Unless noted, no rule for the calls is given here.

One may read the inhibition as the change of the read-out against control, counted positive when it falls.

Calcium-dependent protein kinase 4 (Plasmodium falciparum (isolate 3D7)), sequence (Q8IBS5 whole entry, looked up): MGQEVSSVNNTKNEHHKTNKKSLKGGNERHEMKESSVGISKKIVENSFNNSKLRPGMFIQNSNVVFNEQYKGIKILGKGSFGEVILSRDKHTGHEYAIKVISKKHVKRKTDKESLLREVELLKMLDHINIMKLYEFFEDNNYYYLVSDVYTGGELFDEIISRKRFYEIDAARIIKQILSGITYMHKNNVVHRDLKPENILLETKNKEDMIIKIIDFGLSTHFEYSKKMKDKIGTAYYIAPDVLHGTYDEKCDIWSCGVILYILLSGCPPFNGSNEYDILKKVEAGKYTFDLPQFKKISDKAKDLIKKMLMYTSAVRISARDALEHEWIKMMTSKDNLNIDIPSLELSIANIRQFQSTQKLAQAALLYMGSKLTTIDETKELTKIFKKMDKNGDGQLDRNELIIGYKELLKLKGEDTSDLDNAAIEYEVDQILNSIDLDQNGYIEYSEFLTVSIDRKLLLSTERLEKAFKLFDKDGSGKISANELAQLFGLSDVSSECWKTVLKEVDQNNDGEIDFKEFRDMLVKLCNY
Plasmodium falciparum protein kinase 6 (PK6, PF3D7_1337100), sequence (Q8IDW1 1-305): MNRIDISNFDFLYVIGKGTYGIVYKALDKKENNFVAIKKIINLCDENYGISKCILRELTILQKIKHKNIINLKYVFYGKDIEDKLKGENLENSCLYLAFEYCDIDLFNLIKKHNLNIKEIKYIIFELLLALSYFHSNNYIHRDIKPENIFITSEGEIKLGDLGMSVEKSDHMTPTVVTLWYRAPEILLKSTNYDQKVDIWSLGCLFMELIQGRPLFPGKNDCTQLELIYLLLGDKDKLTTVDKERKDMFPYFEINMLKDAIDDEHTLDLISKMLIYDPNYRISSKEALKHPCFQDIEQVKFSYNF
Protein kinase 7 (PK7), Plasmodium falciparum 3D7 (PF3D7_0213400), sequence (Q7YTF7 1-343): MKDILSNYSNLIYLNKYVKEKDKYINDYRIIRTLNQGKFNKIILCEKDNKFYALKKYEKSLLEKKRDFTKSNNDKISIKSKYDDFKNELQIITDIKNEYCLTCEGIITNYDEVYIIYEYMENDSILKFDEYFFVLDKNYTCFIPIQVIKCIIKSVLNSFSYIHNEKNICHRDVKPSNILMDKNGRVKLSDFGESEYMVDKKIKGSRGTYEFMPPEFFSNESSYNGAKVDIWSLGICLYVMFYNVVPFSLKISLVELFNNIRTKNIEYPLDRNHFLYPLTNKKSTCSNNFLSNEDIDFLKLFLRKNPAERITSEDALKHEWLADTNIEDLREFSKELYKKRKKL
L-lactate dehydrogenase (Plasmodium falciparum (isolate CDC / Honduras)), sequence (Q27743 whole entry, looked up): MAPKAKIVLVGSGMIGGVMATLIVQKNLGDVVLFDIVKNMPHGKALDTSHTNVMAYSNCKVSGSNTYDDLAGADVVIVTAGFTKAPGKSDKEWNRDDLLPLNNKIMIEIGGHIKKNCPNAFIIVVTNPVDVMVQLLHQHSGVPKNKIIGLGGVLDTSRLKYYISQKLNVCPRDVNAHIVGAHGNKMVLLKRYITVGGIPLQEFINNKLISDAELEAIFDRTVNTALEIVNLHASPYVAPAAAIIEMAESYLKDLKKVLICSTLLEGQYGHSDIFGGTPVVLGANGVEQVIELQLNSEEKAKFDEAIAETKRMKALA
Calcium-dependent protein kinase 1 (Plasmodium falciparum (isolate 3D7)), sequence (P62344 whole entry, looked up): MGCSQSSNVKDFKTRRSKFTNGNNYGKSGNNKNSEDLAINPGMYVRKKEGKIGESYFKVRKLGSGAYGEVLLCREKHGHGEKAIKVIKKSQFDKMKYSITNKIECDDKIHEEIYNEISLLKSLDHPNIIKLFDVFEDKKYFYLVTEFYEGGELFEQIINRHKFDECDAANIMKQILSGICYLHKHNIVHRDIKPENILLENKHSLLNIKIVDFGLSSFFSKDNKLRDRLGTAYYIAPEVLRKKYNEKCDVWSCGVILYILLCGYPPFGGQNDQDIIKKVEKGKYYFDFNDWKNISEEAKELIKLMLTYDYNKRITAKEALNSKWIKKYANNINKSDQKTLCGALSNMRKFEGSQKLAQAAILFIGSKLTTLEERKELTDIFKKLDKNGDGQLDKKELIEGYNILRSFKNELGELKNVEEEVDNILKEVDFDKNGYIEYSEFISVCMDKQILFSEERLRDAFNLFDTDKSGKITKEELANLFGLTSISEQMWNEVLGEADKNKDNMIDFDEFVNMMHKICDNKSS

Consider `Fc1ccc(Nc2ccnc3cc(-c4cccc(CN5CCCCC5)c4)ccc23)c(Cl)c1`, for which the results for the growth inhibition in test [1] and in test [4] were 58% (active) and 91% (active), respectively. The inhibition in test [2] is 3%; in test [3] it was -1%. Besides, the outcome in test [5], in test [6], in test [7] and in test [8] was inactive.

`CCNc1cc(C(=O)N[C@@H](Cc2ccccc2)[C@H](O)CNC(C)C)cc(N2CC(c3ccccc3)CCS2(=O)=O)c1` (some centres not stated): the growth inhibition was 99% (active) in test [1] and 98% (active) in test [4]. The inhibition in test [2] is 0%; in test [3], -1%. Further, the outcome in test [5], in test [6], in test [7] and in test [8] was inactive.

As to `CCn1c(SCc2ccc(F)cc2)nc2sc3c(c2c1=O)CCN(C)C3`, the growth inhibition in test [1] was 81% (active); in test [4], 95% (active). Further, the inhibition in test [2] was 2%; in test [3] it was 3%. The outcome in test [5], in test [6], in test [7] and in test [8] was inactive.

As to `Cc1cccc2[nH]c(-c3ccc(-c4ccc(C(=O)NCCc5cn(C)cn5)cc4)s3)nc12`, the growth inhibition in test [1] is 8%; in test [4] it was 88% (active). Also, the inhibition in test [2] is -6%; in test [3], -2%. The result in test [5], in test [6], in test [7] and in test [8] was inactive.

With `Cc1ccc(NC(=O)c2ccc3ncccc3c2)cc1OC1CCN(Cc2ccsc2)CC1`, the growth inhibition was 29% in test [1] and 93% (active) in test [4]. In addition, the inhibition was 21% in test [2] and -2% in test [3]. For the same molecule, the result in test [5], in test [6], in test [7] and in test [8] was inactive.

Take `Cc1ccc(NC(=O)c2nc(N3CCN(c4ccncc4)CC3)ccc2Cl)cc1F`: the growth inhibition is 57% (active) in test [1] and 100% (active) in test [4]. In addition, the values for the inhibition in test [2] and in test [3] were 51% (active) and -5%, respectively. Besides, the result in test [5], in test [6], in test [7] and in test [8] was inactive.

With `Cc1cc(N(C)C2CCN(C)C2)nc(Nc2ccc(Cl)cc2)n1` (configuration not stated), the growth inhibition in test [1] was 88% (active); in test [4] it was 100% (active). Besides, the inhibition in test [2] was 8%; in test [3], 0%. In addition, the result in test [5], in test [6], in test [7] and in test [8] was inactive.

As to `CCCCCCN1CCC(NCc2ccc(Cl)cc2)CC1`, the growth inhibition in test [1] was 9%; in test [4], 98% (active). For the same molecule, the inhibition in test [2] was 19%; in test [3], -7%. Further, the result in test [5], in test [6], in test [7] and in test [8] was inactive.

With `CC(=O)NCC(=O)NC1=NC(C)(C)N(OCc2ccc3ccccc3c2)C(N)=N1`, the growth inhibition was 97% (active) in test [1] and 95% (active) in test [4]. For the same molecule, the inhibition was 66% (active) in test [2] and -1% in test [3]. Also, the result in test [5], in test [6], in test [7] and in test [8] was inactive.

Turning to `CCC(O)(C#Cc1c(C)nc(N)nc1N)CC`, the growth inhibition in test [1] is -5%; in test [4], 97% (active). Also, the inhibition was 63% (active) in test [2] and 2% in test [3]. In addition, the outcome in test [5], in test [6], in test [7] and in test [8] was inactive.

For `COc1cccc(CNc2noc(-c3c(-c4ccccc4)noc3C)n2)c1OC`, the growth inhibition is 86% (active) in test [1] and 97% (active) in test [4]. For the same molecule, the inhibition in test [2] is -3%; in test [3], -2%. The result in test [5], in test [6], in test [7] and in test [8] was inactive.

With `CN1CCC(N2CCN(Cc3cccc(-c4ccc(-c5nc6ccccc6[nH]5)cc4)c3)CC2)CC1`, the growth inhibition was 99% (active) in test [1] and 100% (active) in test [4]. Further, the inhibition was 56% (active) in test [2] and -7% in test [3]. Further, the result in test [5], in test [6], in test [7] and in test [8] was inactive.

For the molecule `CC(C)c1cc(N)c2cc(NC(=O)COCC(=O)Nc3ccc4nc(C(C)C)cc(N)c4c3)ccc2n1`, the growth inhibition in test [1] and in test [4] was 95% (active) throughout. For the same molecule, the inhibition is -8% in test [2] and 0% in test [3]. The outcome in test [5], in test [6], in test [7] and in test [8] was inactive.

`NC1CCN(Cc2ccc(-c3ccc(-c4nc5ccc(F)cc5[nH]4)s3)cc2)C1` (configuration not stated): the growth inhibition in test [1] was 98% (active); in test [4], 100% (active). The figures for the inhibition in test [2] and in test [3] were 32% and 3%, respectively. The outcome in test [5], in test [6], in test [7] and in test [8] was inactive.

Regarding `CC(C)(C)c1ccc(CNC(=O)/C=C/c2ccc(CNC3CCNCC3)cc2)cc1`, the growth inhibition in test [1] was 21%; in test [4], 96% (active). Further, the inhibition was 6% in test [2] and 1% in test [3]. For the same molecule, the outcome in test [5], in test [6], in test [7] and in test [8] was inactive.

Consider `CCCc1cc(C)ccc1OCCCON1C(NC(=O)OCC)=NC(NC(=O)OCC)=NC1(C)C`, for which the growth inhibition in test [1] was 97% (active); in test [4] it was 95% (active). Moreover, the figures for the inhibition in test [2] and in test [3] were 62% (active) and 0%, respectively. For the same molecule, the outcome in test [5], in test [6], in test [7] and in test [8] was inactive.

Turning to `Cc1ccc(-c2cc(C(=O)Nc3ccc(S(=O)(=O)N4CCCCC4)cc3)[nH]n2)c(O)c1`, the growth inhibition is 92% (active) in test [1] and 97% (active) in test [4]. The inhibition was 6% in test [2] and -5% in test [3]. For the same molecule, the result in test [5], in test [6], in test [7] and in test [8] was inactive.

Consider `COc1cc(NC(=O)N2CCc3ccc(OCCN(C(C)C)C(C)C)cc32)cc(C(F)(F)F)c1`, for which the growth inhibition was 97% (active) in test [1] and 102% (active) in test [4]. Also, the inhibition in test [2] was 6%; in test [3], 3%. The outcome in test [5], in test [6], in test [7] and in test [8] was inactive.

Regarding `c1ccc(CN2CCC(Nc3ccc(-c4cn[nH]c4-c4ccccn4)nc3)CC2)cc1`, the growth inhibition in test [1] was 23%; in test [4], 97% (active). The figures for the inhibition in test [2] and in test [3] were 1% and -5%, respectively. Also, the result in test [5], in test [6], in test [7] and in test [8] was inactive.

Values taken from PubChem BioAssay.
